Compound activity from PubChem.
Compounds with a hit are over-represented: about 2.8% of the library has one in this group of screens.
proKLK7 act: proKLK7 (human) activation, primary screen. purified proKLK7, EDANS-DABCYL substrate fluorescence; 100% is mature enzyme control, 0% vehicle. activation, % at 7 µM. actives 0.9% (n = 370,000). P49862;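 active = activation above the mean of all tested compounds plus 3 SD, computed per campaign excluding outliers beyond control limits, cut at about 13% in these data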
Target sequence (P49862 whole entry, looked up): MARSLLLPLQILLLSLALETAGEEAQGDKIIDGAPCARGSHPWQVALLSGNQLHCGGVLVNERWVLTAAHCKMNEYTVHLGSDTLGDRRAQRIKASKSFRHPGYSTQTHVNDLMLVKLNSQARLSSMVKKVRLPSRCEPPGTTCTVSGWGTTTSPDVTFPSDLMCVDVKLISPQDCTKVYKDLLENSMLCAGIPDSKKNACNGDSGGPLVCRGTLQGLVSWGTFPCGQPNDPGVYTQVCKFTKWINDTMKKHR
SMARCA2 act: increases SMARCA2 function in MMTV reporter cells | actives 1% (n = 370,000) | MG213 cells, MMTV-luciferase reporter, dexamethasone, overnight | activation, % at 9.1 µM; in the data active = activation above about 7.8%
bovine MsrA act: activates bovine MsrA enzyme | activation, % at 10.6 µM | AID 602163 | purified bovine MsrA, absorbance read-out | actives 0.3% (n = 360,000); in the data active = activation above about 7.5%
MsrA inhibitor: inhibitors of bovine MsrA; AID 651718; inhibition, % at 15.5 µM; actives 0.75% (n = 360,000); purified bovine MsrA, absorbance read-out
MsrA conf: confirmation of bovine MsrA inhibitors; shares compounds with MsrA inhibitor; purified bovine MsrA, absorbance read-out; inhibition, % at 15.5 µM; actives 41% (n = 2,300);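 also: coupled to thioredoxin reductase with NADPH and selenocystamine and DMSO as substrate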
Of the large screens only hits and unclear results are named; the others gave an inactive call (follow-up assays come after a bar, where shown). Rule as the data show it, unless noted: active = inhibition above about 4.5%; inactive = the rest.

Oc1oc(-c2ccccc2)nc1C=NCc1ccncc1	MsrA inhibitor 5.9 | MsrA conf inactive
CC1=CC(=O)[C@@H](O)[C@@H](c2ccccc2Br)N1C	MsrA inhibitor 5.3 | MsrA conf inactive
C/C(=N\Nc1ccc(Cl)c(C(=O)O)c1)c1cc2ccccc2o1	MsrA inhibitor 5.4 | MsrA conf 5.8
COCCNC(=O)/C(C#N)=C/C(C)=C/c1ccccc1	MsrA inhibitor 6.0 | MsrA conf inactive
O=C(c1ccc2c(=O)n(C3CCCC3)c(=S)[nH]c2c1)N1CCN(C2CCCCC2)CC1	none
CC(C)(C)NC(=O)NC(=O)C[n+]1ccc(Cc2ccc([N+](=O)[O-])cc2)cc1	MsrA inhibitor 11.5 | MsrA conf inactive
Cc1cc(N2CCN(C(=O)OC(C)(C)C)C[C@@H]2C)ccc1N1CCN(Cc2ccccc2)[C@@H](C)C1	none (no result: bovine MsrA act)
Cc1ccc(-n2c(SCC(=O)Nc3cccc4ccccc34)nnc2-c2cccs2)cc1	none (no result: bovine MsrA act, MsrA inhibitor)
O=C(O)[C@H](Cc1ccccc1)Nc1ccc([N+](=O)[O-])cn1	MsrA inhibitor 4.8 | MsrA conf inactive
COc1ccc(/C=C(/NC(=O)c2ccco2)C(=O)Nc2ccc(C(=O)O)cc2)cc1	MsrA inhibitor 6.2 | MsrA conf inactive
O=C(NCc1nnc(SCC(=O)N2CCCCC2)o1)c1c(F)cccc1F	none
COc1ccc(CCNC(=S)NC(=O)c2c(-c3ccccc3Cl)noc2C)cc1OC	none
O=C(NCc1ccccc1)[C@@H]1CCCN1C(=O)[C@H]1CCCN1C(=O)c1ccccc1Cl	none (no result: bovine MsrA act)
CC(C)OCCCn1c(=NC(=O)c2ccncc2)c(C#N)cc2c(=O)n3ccccc3nc21	none
O=C(O)c1ccc2c(=O)n3c(nc2c1)/C(=C/c1cccc(O)c1)CC3	MsrA inhibitor 5.0 | MsrA conf inactive
CCCCN1CCN(C(=O)C2CCN(S(=O)(=O)c3ccc4[nH]c(=O)oc4c3)CC2)CC1	none (no result: bovine MsrA act, MsrA inhibitor)
CCOC(=O)/C(C#N)=C1/C=CN(C)C=N1	MsrA inhibitor 7.4 | MsrA conf 5.7
CC(=O)c1ccc(Nc2ccc([N+](=O)[O-])c3nonc23)cc1	MsrA inhibitor 7.0 | MsrA conf inactive
Cc1ccc(-n2c(SCC(=O)c3ccc(-c4ccccc4)cc3)nnc2-c2ccc(C(C)(C)C)cc2)cc1	none (no result: bovine MsrA act, MsrA inhibitor)
Cc1ccc(C)c(Nc2c([N+](=O)[O-])cc(C(=O)N3CC(=O)Nc4ccccc43)cc2[N+](=O)[O-])c1	MsrA inhibitor 12.0 | MsrA conf 9.9
CCn1cc(C(=O)NCC2CCCO2)c2cc(OC)c(OC)cc2c1=O (configuration not stated)	none
Cn1c(/C=N/NC(=O)c2ccccc2Br)nc2ccccc21	MsrA inhibitor 5.3 | MsrA conf inactive
Cc1cc(-c2nnc(-c3cccc(C(F)(F)F)c3)o2)no1	none
Nc1ccc(-c2nc3ccccc3s2)cn1	MsrA inhibitor 5.3 | MsrA conf inactive
Cc1c(NC(=S)N/N=C/C=C/c2ccccc2)c(=O)n(-c2ccccc2)n1C	MsrA inhibitor 6.4 | MsrA conf 6.8
O=c1[nH]nc(N/N=C/c2ccccc2OC(F)F)c(=O)[nH]1	MsrA inhibitor 5.0 | MsrA conf inactive
Oc1ccc(C(=Nc2ccccc2)c2ccccc2)c(O)c1	MsrA inhibitor 5.3 | MsrA conf inactive
O=C(OC1CC2CCC(C1)[N+]21CCCC1)C(O)(c1ccccc1)c1ccccc1 (configuration not stated)	none (no result: bovine MsrA act, MsrA inhibitor)
CCC(c1nnnn1C1CCCCC1)N1CCN(C2CCCC2)CC1 (configuration not stated)	none
Oc1ccc(/C=N\Nc2cc(N3CCOCC3)nc(N3CCOCC3)n2)c(O)c1	MsrA inhibitor 5.3 | MsrA conf inactive
CCOC(=O)/C(C#N)=C1\C=CN(C)C(C)=N1	MsrA inhibitor 6.0 | MsrA conf inactive
CCN(CC)c1ccc(-c2nc3cnccc3n2C)cc1	MsrA inhibitor 5.4 | MsrA conf inactive
Cc1ccc(NC(=O)CN2C(=O)N/C(=C/c3ccccc3OCc3cccc(C(=O)O)c3)C2=O)cc1	MsrA inhibitor 4.7 | MsrA conf inactive
O=C(NCC1CCCO1)C(=O)N/N=C/c1ccc(OCc2ccccc2Cl)cc1 (configuration not stated)	none
CC1(C(=O)NS(=O)(=O)c2ccc(Cl)cc2)CCN1C(=O)Cc1ccccc1Cl (configuration not stated)	none
O=[N+]([O-])c1cc(/C=N/n2cnnc2)ccc1N1CCCC1	MsrA inhibitor 7.7 | MsrA conf 5.1
COC(=O)[C@]12C[C@H](CC(=O)NCc3cccc(C(F)(F)F)c3)C(=O)N(Cc3ccc(Cl)cc3Cl)C1=C[C@H](C1CCCC1)O[C@@H]2C	none (no result: bovine MsrA act, MsrA inhibitor)
O=c1c2ccccc2oc2ccc(NCCCN3CCOCC3)cc12	none
CCOC(=O)Nc1sc2nc(C)cc(C)c2c1-n1cccc1	none
Cc1cc(CN2CCCC(N3CCc4ccccc4C3)C2)cc(C)c1O (configuration not stated)	none
CC1(C)c2ccccc2C(=O)c2ccccc21	none
Cc1[nH]c2ccccc2c1C(=O)c1c(N)[nH]c(C(=O)c2ccccc2)c1-c1ccc(Cl)cc1	none (no result: bovine MsrA act)
O=C(O)c1cc(O)c2c(c1)C(=O)c1cccc(O)c1C2=O	MsrA inhibitor 4.7 | MsrA conf 17
O=C(Nc1cccc2c1[nH]c(=O)c1ccccc12)C(F)(F)F	none
O=Cc1ccc(N2CCCC2)c([N+](=O)[O-])c1	MsrA inhibitor 6.7 | MsrA conf 4.8
COc1ccc(/C=C(\C#N)c2n[nH]c(Cn3cncn3)n2)cc1	MsrA inhibitor 5.7 | MsrA conf 5.2
COC(=O)[C@]12C[C@H](CC(=O)NCCCN3CCCC3=O)C(=O)N(Cc3ccccc3)C1=C[C@H](C1CCCC1)O[C@@H]2C	none (no result: bovine MsrA act)
Cc1[nH]c2ccccc2c1CC#N	none
Cc1[nH]c2ccccc2c1C(C#N)(C#N)C1C(=O)c2ccccc2C1=O	MsrA inhibitor 46.8 | MsrA conf 46.4
O=C(N/N=C/c1ccc2ncccc2c1)c1ccco1	MsrA inhibitor 5.2 | MsrA conf inactive
O=C(NNC(=O)c1ccc(O)cc1O)c1ccc(-c2ccccc2)cc1	none
O=C(NC(=S)NCc1nc2ccccc2[nH]1)c1ccccc1F	none
COc1cc(-c2c(C#N)c(N)nc3[nH]c(=S)[nH]c(=O)c23)ccc1O	MsrA inhibitor 5.0 | MsrA conf inactive
Cc1ccc(S(=O)(=O)NN=CC=CC=NNS(=O)(=O)c2ccc(C)cc2)cc1	none
CCC(=O)N(c1ccccc1)C1CCN(C(=O)C(Cc2ccccc2)NC(C)=O)CC1 (configuration not stated)	none (no result: bovine MsrA act, MsrA inhibitor)
CC(c1ccc(Cl)cc1)N(CCN(C)C)c1ccccn1 (configuration not stated)	none (no result: bovine MsrA act)
C/C(N)=C(/C#N)C(=O)CSc1nn(-c2ccc(Cl)cc2)c(=S)s1	MsrA inhibitor 21 | MsrA conf 14
CC(C)CN1C(=O)CSCC1(C)C(=O)NCc1ccccc1 (configuration not stated)	none (no result: bovine MsrA act)
CCOC(=O)[C@]12CCCCC/C=C\1N(CCc1ccc(Cl)cc1)C(=O)[C@H]2CC(=O)NCCCCc1ccccc1	none (no result: bovine MsrA act, MsrA inhibitor)
COCCN(Cc1ccc(C)cc1)C(=O)[C@H]1O[C@@H](n2cnc(C(N)=O)n2)[C@H](O)[C@@H]1O	none (no result: bovine MsrA act)
COc1ccc(-c2cc3ccc(OCC(N)=O)cc3oc2=O)cc1OC	MsrA inhibitor 5.6 | MsrA conf inactive
O=C(NCc1nnnn1-c1ccc(F)cc1)c1ccc(S(=O)(=O)N2CCOCC2)cc1	none
CC(=O)c1c(C(=O)O)c2ccccc2[nH]c1=O	MsrA inhibitor 5.1 | MsrA conf inactive
CCOC(=O)/C(C#N)=C1/C=CN(c2ccc(C)cc2)C=N1	MsrA inhibitor 6.6 | MsrA conf 5.2
